The values that follow come from ChEMBL document CHEMBL3433997, “St. Jude Leishmania screening dataset” (2016).

Format in all cases: functional
Assay [1] concerns the target Solute carrier family 2, facilitated glucose transporter member 1 (Homo sapiens) (UniProt P11166). Nature of the assay: ST_JUDE_LEISH: Cytotoxicity at 2uM final concentration against transgenic Leishmania Mexicana promastigotes LmGLUT1 that are glucose transport deficient and complemented with the human glucose transporter GLUT1. Activity is measured by DNA content using SYBR green in vitro.

The target in assay [2] is Hexose transporter 1 (Plasmodium falciparum) (UniProt O97467). Nature of the assay: ST_JUDE_LEISH: Cytotoxicity at 2uM final concentration against transgenic Leishmania Mexicana promastigotes LmPfHT that are glucose transport deficient and complemented with the Plasmodium falciparum hexose transporter. Activity is measured by DNA content using SYBR green in vitro.
In assay [3] the target is Glucose transporter (Leishmania mexicana) (UniProt O61059). As to the kind of experiment: ST_JUDE_LEISH: Cytotoxicity at 2uM final concentration against transgenic Leishmania Mexicana promastigotes LmGT2 that are glucose transport deficient and complemented with the L. Mexicana glucose transporter 2. Activity is measured by DNA content using SYBR green in vitro.

Chain of Solute carrier family 2, facilitated glucose transporter member 1 (Homo sapiens) (P11166 whole entry): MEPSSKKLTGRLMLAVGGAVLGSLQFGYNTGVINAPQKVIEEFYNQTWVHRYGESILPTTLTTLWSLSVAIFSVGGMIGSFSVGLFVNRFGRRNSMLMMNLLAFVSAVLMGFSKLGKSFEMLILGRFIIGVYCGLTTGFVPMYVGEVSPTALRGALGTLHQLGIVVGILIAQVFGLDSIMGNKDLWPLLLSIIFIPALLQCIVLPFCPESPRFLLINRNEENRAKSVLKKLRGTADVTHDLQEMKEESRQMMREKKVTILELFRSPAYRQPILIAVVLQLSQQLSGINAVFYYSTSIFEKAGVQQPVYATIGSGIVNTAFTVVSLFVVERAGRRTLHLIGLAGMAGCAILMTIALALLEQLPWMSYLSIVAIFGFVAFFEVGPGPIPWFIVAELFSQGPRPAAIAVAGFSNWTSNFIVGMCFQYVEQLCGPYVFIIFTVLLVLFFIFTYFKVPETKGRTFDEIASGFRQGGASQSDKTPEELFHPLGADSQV

What is called inhibition is the drop in the measured response relative to a control, in per cent. For `Cc1cc(N[C@@H](Cc2ccccc2)C(=O)Nc2ccccc2)nc(NCCN2CCCC2)n1`, the figures for the inhibition in assay [1], in assay [2] and in assay [3] were -2.01%, -2.84% and -2.29%, respectively.

Consider `CCCNCc1ccc(-c2ccc(CN(CC3CCCO3)C(=O)C3CC(=O)c4ccccc43)cc2)nc1` (configuration not stated), for which the inhibition in assay [1] was 6.13%; in assay [2], 3.74%; in assay [3], 3.19%.

Consider `CN1CCN(CCCN(Cc2cccc(-c3cccc(CNC4CCCC4)c3)c2)C(=O)CCC2CCCC2)CC1`, for which the inhibition in assay [1] is -0.12%; in assay [2] it was -0.45%; in assay [3], 0.45%.

`CCOc1c(CNCCCNc2nc3ccccc3[nH]2)cc(I)cc1OC`: the inhibition in assay [1] was found to be 1.59%; in assay [2], 1.56%; in assay [3], 2.86%.

In the case of `Cc1c(CNCCN2CCCCC2)c(C(=O)O)c(C)n1Cc1ccc(Cl)cc1`, the inhibition in assay [1] was -0.09%; in assay [2] it was 0.33%; in assay [3], 0.22%.

In the case of `COc1ccc2nccc([C@@H](O)CN3CCC(NCc4cc5sccc5nc4C(F)(F)F)CC3)c2c1`, the results for the inhibition in assay [1], in assay [2] and in assay [3] were 3.75%, 1.89% and -4.21%, respectively.

On to `CC1(C)CCCN(c2ncc(-c3cccc(CNCc4ccccc4O)c3)cn2)C1`, for which the inhibition in assay [1] is 2.91%; in assay [2], 2.13%; in assay [3] it was 3.18%.

On to `CN1CCC(N(Cc2ccc(-c3cnc(NCc4ccccc4)nc3)cc2)S(=O)(=O)c2ccccc2)CC1`, for which the inhibition in assay [1] stood at 14%; in assay [2], 12.1%; in assay [3], 3.05%.

With `CCn1c(-c2nc(-c3ccc4c(c3)OCO4)cnc2N)nc2cnccc21`, the figures for the inhibition in assay [1], in assay [2] and in assay [3] were 19.7%, 12.4% and 13.5%, respectively.

For the compound `CN1CCCN(Cc2cccc(-c3ccc(CNC(=O)c4cccc(Cl)c4)c(F)c3)c2)CC1`, the inhibition in assay [1] turned out to be 69.9%; in assay [2] it was 63.1%; in assay [3], 30.9%.

As to `O=C(/C=C/c1ccc(C(F)(F)F)cc1)NCCCCCN1CCCN(C(=O)Nc2ccc(Cl)cc2)CC1`, the inhibition in assay [1] turned out to be 5.01%; in assay [2], 4.49%; in assay [3] it was 1.84%.

Consider `Fc1ccc(OC2CN(c3nccc(NCc4ccccc4Cl)n3)C2)cc1`, for which the values for the inhibition in assay [1], in assay [2] and in assay [3] were 3.81%, 2.84% and -0.6%, respectively.

Take `Cc1cc(CNC(=O)[C@H](CC2CCCCC2)Nc2ccc(C#N)c3ccccc23)c(C(F)(F)F)o1`: the inhibition is 1.15% in assay [1], 1.57% in assay [2] and -1.16% in assay [3].

As to `CCC(C)OC(=O)C1=C(C)NC2=C(C(=O)CC(c3ccc(OC)c(OC)c3)C2)C1c1cccc(O)c1` (configuration not stated), the inhibition in assay [1] worked out at 4.07%; in assay [2], 0.16%; in assay [3], 1.16%.

For `CC(C)(C)OC(=O)NCc1ccc(Nc2nnc(-c3cccc(OCC(=O)NCc4cc(C(F)(F)F)cc(C(F)(F)F)c4)c3)o2)cc1`, the inhibition amounted to 0.8% in assay [1], 1.63% in assay [2] and 1.12% in assay [3].

Consider `O=C(/C=C/c1ccc(Cl)c(Cl)c1)NCCCCCN1CCC(NC(=O)Nc2ccc(Oc3ccccc3)cc2)C1` (configuration not stated), for which the values for the inhibition in assay [1], in assay [2] and in assay [3] were 2.36%, 1.54% and 0.16%, respectively.

Take `CN1CCN(CC(=O)Nc2ccc(-c3cccc(-c4nc5cc(F)ccc5[nH]4)c3)cc2)CC1`: the inhibition in assay [1] is -0.65%; in assay [2] it was 0.74%; in assay [3] it was -1.87%.

In the case of `Cc1cc(N2CCCC2)nc(Nc2ccc(NC(=O)c3ccccc3F)cc2)n1`, the inhibition was 1.09% in assay [1], 2.77% in assay [2] and -0.95% in assay [3].

For `CCOc1ccc2nc3cc(NC(=O)c4ccco4)ccc3c(N)c2c1`, the inhibition in assay [1] stood at 3.66%; in assay [2], 3.27%; in assay [3], 2.78%.

As to `c1ccc(C2=NN=C(c3ccccn3)C3C4CC(C23)C2C3CC(c5ccccc53)C42)nc1` (configuration not stated), the inhibition in assay [1] is 5.41%; in assay [2] it was 4.38%; in assay [3], 1.22%.

`CCCCCCP(=O)(COc1ccc(CCN(CC(O)COc2cccc3[nH]c(C(N)=O)cc23)CC(O)COc2cccc3[nH]c(C(N)=O)cc23)cc1)OCCCC` (configuration not stated): the inhibition was 8.37% in assay [1], 8.1% in assay [2] and 6.45% in assay [3].

As for `COc1cc(F)c2ncc(Cl)c(CCN3CCC(NCc4ccc5c(n4)NC(=O)CS5)CC3)c2c1`, the results for the inhibition in assay [1], in assay [2] and in assay [3] were 8.34%, 8.44% and -2.08%, respectively.

For the compound `CN1CCC(Oc2cc(NC(=O)Nc3ccc(-c4ccncc4)c(C(F)(F)F)c3)ccc2Cl)CC1`, the inhibition in assay [1] was 12.6%; in assay [2], 10.6%; in assay [3] it was 7.11%.

With `Cc1ccc(NC(=O)c2cccc(CN3CCCN(Cc4cccc(O)c4)CC3)c2)cc1`, the results for the inhibition in assay [1], in assay [2] and in assay [3] were -0.49%, 0.65% and 0.25%, respectively.

`O=S(=O)(NCCN1CCCC1)c1ccc(-c2cccc(CNC3Cc4ccccc4C3)c2)s1`: the figures for the inhibition in assay [1], in assay [2] and in assay [3] were 13.9%, 13.6% and 5.84%, respectively.

With `CCc1c[nH]c2c(N3CCCCS3(=O)=O)cc(C(=O)N[C@@H](Cc3ccccc3)[C@H](O)CNCc3cccc(OC)c3)cc12`, the inhibition in assay [1] is 0.82%; in assay [2], -0.07%; in assay [3] it was -0.23%.

With `COC(=O)c1cccc(NC(=O)NC2CCN(c3ccnc(Nc4ccc(F)cc4)n3)C2)c1` (configuration not stated), the results for the inhibition in assay [1], in assay [2] and in assay [3] were 2.08%, 1.14% and -0.55%, respectively.

With `CN1CCC(NCc2cccc(-c3ccc(S(=O)(=O)NCCN4CCCC4)s3)c2)CC1`, the inhibition in assay [1] was found to be 4.8%; in assay [2], 5.43%; in assay [3] it was 0.76%.

`Cc1c(Cl)cccc1S(=O)(=O)Nc1ccc(CCN2CCC(N)CC2)cc1`: the inhibition in assay [1] was -2.63%; in assay [2] it was -0.88%; in assay [3], -2.13%.

Turning to `O=S(=O)(Nc1cccc(CCN2CCC(N3CCCCC3)CC2)c1)c1ccccc1C(F)(F)F`, the figures for the inhibition in assay [1], in assay [2] and in assay [3] were 1.15%, 0.31% and -2.06%, respectively.

Regarding `COc1cccc2c(NCCNc3ccnc4c(OC)cccc34)ccnc12`, the values for the inhibition in assay [1], in assay [2] and in assay [3] were 6.77%, 6.99% and 7.99%, respectively.

For `O=C(O)C[C@H](NC(=O)[C@@H]1CCCN1C(=O)c1cccc(-c2ccc(Cl)c(Cl)c2)c1)C(=O)O`, the inhibition in assay [1] is 1.31%; in assay [2], 0.14%; in assay [3], 1.61%.

As for `CCC(C)NS(=O)(=O)c1ccc2nc(Nc3ccc(C)cc3)n([C@H](C)C(C)(C)C)c2c1` (some centres not stated), the inhibition in assay [1] is 2.68%; in assay [2], 0.25%; in assay [3], -0.82%.

Consider `O=C(Nc1cccc(C(F)(F)F)c1)N1CCOC(CCN2CCC(c3ccccc3)CC2)(c2ccc(Cl)c(Cl)c2)C1` (configuration not stated), for which the inhibition in assay [1] was determined as 1.69%; in assay [2], 1.44%; in assay [3], 0.72%.
